Data reported in PubChem BioAssay AID999 (SRMLSC, 2007).
Unmarked numbers belong to inactive results. Calls of active or inactive are those of the source.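 Rule for the calls: active = viability at or below 21.59%, 3 SD under the median of tested compounds; inactive = the rest.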

Experiment: growth suppression of PTEN-null HCT116 cells, cell-based, validation, diverse DP compound set (AID 999);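 note: 100% = median luminescence of untreated cell control wells and 0% = no signal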
Details: CellTiter-Glo, 60 h, at 10 µM, active compounds read low

Row | SMILES | viability
1 | Cc1c2oc3c(C)ccc(C(=O)N[C@@H]4C(=O)N[C@H](C(C)C)C(=O)N5CCC[C@H]5C(=O)N(C)CC(=O)N(C)[C@@H](C(C)C)C(=O)O[C@@H]4C)c3nc-2c(C(=O)N[C@@H]2C(=O)N[C@H](C(C)C)C(=O)N3CCC[C@H]3C(=O)N(C)CC(=O)N(C)[C@@H](C(C)C)C(=O)O[C@@H]2C)c(N)c1=O | 43.2%
2 | COc1c(C)c2c(c(O)c1C/C=C(\C)CCC(=O)O)C(=O)OC2 | 40.1%
3 | C[C@@]12C=Cc3occc3C1CC[C@@]13C[C@@H](CCC12)[C@@](O)(CO)C3 (some centres not stated) | 93.5%
4 | CCOC(=O)C(C)(C)Oc1ccc(Cl)cc1 | 100%
5 | COc1ccc2c3c1O[C@H]1C[C@@H](O)C=C[C@@]31CCN(C)C2 | 91.7%
6 | CSc1ccc(/C=C2/C(C)=C(CC(=O)O)c3cc(F)ccc32)cc1 | 98%
7 | CC(=O)N1CCN(c2ccc(OC[C@H]3CO[C@](Cn4ccnc4)(c4ccc(Cl)cc4Cl)O3)cc2)CC1 | 70.7%
8 | CC1(COc2ccc(CC3SC(=O)NC3=O)cc2)CCCCC1 (configuration not stated) | 95.3%
9 | COC(=O)C1=C(C)NC(C)=C(C(=O)OCCNCc2ccccc2)C1c1cccc([N+](=O)[O-])c1 (configuration not stated) | 65.3%
10 | OCCN(CCO)c1nc(N2CCCCC2)c2nc(N(CCO)CCO)nc(N3CCCCC3)c2n1 | 96.3%
11 | COc1ccc(CCN2CCC(Nc3nc4ccccc4n3Cc3ccc(F)cc3)CC2)cc1 | 16.6% (active)
12 | CCC(C)CCCCC(=O)N[C@@H](CCN)C(=O)N[C@H](C(=O)N[C@@H](CCN)C(=O)N[C@H]1CCNC(=O)C([C@@H](C)O)NC(=O)[C@@H](CCN)NC(=O)[C@H](CCN)NC(=O)[C@H](CC(C)C)NC(=O)[C@@H](CC(C)C)NC(=O)[C@H](CCN)NC1=O)[C@@H](C)O (some centres not stated) | 96%
